Screening results: PubChem, several laboratories
CYP2C19 activ: increases human CYP2C19 enzyme activity | recombinant CYP2C19, luciferin-H EGE luminescence; stronger effect = higher value; 0 = fully inhibited enzyme, 1 = untreated enzyme | activation factor at 5 µM | 96,000 tested, under 10 active | AID 1025;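 active = activation factor of at least 2 at 5 µM in the primary screen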;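 note: 0 = wells with 2.5 mM tranylcypromine and 1 = vehicle-only wells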
E-sel TNF inh: TNF alpha driven E-selectin expression inhibition. HUVEC TNFa-induced E-selectin immunofluorescence, high content. inhibition, % at 2 µM. 120,000 tested, 0.71% active. AID 1246;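 active = inhibition above the batch mean plus 3 SD, and confirmed as a hit on visual image review, cut at about 43% in these data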;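 note: 0% = TNF-stimulated DMSO wells and 100% = unstimulated control wells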
CYP2C19 inh: blocks human cytochrome P450 2C19. inhibition, % at 5 µM. CYP2C19 Supersomes, luciferin-H EGE luminescence, 30 min. P33261. 96,000 tested, 21% active;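 active = CYP2C19 inhibition above a set limit at 5 µM in the primary screen, cut at about 50% in these data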;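 note: plate controls were negative control wells for no effect and 2.5 mM tranylcypromine positive control for full effect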
cytoskel mod: cytoskeleton assembly modification | HUVEC TNFa F-actin phalloidin imaging, high content | inhibition, % at 2 µM | 91,000 tested, 0.18% active;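 active = inhibition above the batch mean plus 3 SD and confirmed as a hit by visual image inspection, cut at about 30% in these data, passing the limit was not always enough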
CYP2C9 inh: human CYP2C9 inhibition; P11712; CYP2C9 Supersomes, luciferin-H conversion, luminescence; inhibition, % at 5 µM; 96,000 tested, 20% active; AID 777;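 active = blocking of liver enzyme CYP2C9 beyond about 50% at 5 µM, limit read from the data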
Target sequence (P11712 whole entry, looked up): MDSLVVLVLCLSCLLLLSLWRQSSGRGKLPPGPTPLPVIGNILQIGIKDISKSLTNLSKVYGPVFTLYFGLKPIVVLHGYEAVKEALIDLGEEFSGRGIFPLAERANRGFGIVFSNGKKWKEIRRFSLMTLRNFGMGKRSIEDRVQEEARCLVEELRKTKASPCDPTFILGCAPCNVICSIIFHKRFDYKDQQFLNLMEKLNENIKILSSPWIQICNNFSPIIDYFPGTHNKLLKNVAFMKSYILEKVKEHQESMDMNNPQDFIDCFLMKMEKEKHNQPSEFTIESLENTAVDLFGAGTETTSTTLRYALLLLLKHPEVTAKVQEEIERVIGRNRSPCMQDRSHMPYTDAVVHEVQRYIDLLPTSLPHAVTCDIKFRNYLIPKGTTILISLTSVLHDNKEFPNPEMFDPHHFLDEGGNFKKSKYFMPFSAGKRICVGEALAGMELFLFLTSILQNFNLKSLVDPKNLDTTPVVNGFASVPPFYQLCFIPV
CYP2C9 act: increases human cytochrome P450 2C9 activity; recombinant CYP2C9, luciferin-H conversion, luminescence; stronger effect = higher value; factor 1 = untreated enzyme, 0 = blocked; activation factor at 5 µM; 96,000 tested, 1.4% active;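 active = activation factor of 2 or more for CYP2C9 at a 5 µM dose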;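 note: 0 = sulfaphenazole-blocked wells and 1 = vehicle-only wells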
Starred values were filed as active, the others as inactive; ? = inconclusive; . = no result shown. An excerpt weighted towards active compounds, which were near 22% of everything screened.

SMILES	CYP2C19 activ	E-sel TNF inh	CYP2C19 inh	cytoskel mod	CYP2C9 inh	CYP2C9 act
Cc1ccc(Cl)cc1N1CCN(C(c2ccc(C#N)cc2)c2nnnn2C2CCCC2)CC1 (configuration not stated)	0.7	-18	29	12	56*	0.4
Cc1c(NS(=O)(=O)c2ccccc2)cc(Cl)c(O)c1C	0	-13	99*	-6	-150	2.5*
Cc1ccc(Oc2ccc(S(=O)(=O)N3CCOCC3)cc2C(N)=O)c(-n2nc3ccccc3n2)c1	0.8	-1	23	-13	45	0.6
COCCCNC(=O)Cn1nnc(-c2ccc(NC(=O)c3ccccc3F)cc2)n1	.	-40	.	-13	.	.
COC(=O)N[C@H](CC(C)=O)c1ccccc1	.	-29	.	.	.	.
COC(=O)C1C(=O)c2c([nH]c(C(=O)OCCOC(C)C)c2C)CC1C (configuration not stated)	0.8	0	18	2	59*	0.4
O=C(Nc1nnc(C2CC2)s1)c1ccncc1	0.8	-1	16	-7	56*	0.4
Cc1ccccc1CN1CCSc2sccc2C1=O	.	-22	.	.	.	.
COc1ccc(C)cc1S(=O)(=O)Nc1ccncc1	.	8	.	.	.	.
COC(=O)c1sc2nc3c(cc2c1N)CCCC3	.	1	.	.	.	.
COc1cccc(NC(=O)COC(=O)CCCc2c[nH]c3ccccc23)c1	0.7	-15	30	13	-70	1.7
CCCSc1nc(N)c2c3c(sc2n1)CN(C)CC3	0.2	-47	82*	.	26	0.7
O=C(CSc1ncc(-c2ccccc2)n1-c1ccccc1)NCc1ccco1	0.5	-7	50*	-25	74*	0.3
Cc1ccc(-c2nc(CS(=O)CC(=O)NCCCN3CC(C)CC(C)C3)c(C)o2)cc1 (configuration not stated)	0.9	.	5	.	7	0.9
Oc1ccc(Nc2nc3ccccc3nc2Nc2ccc(O)cc2)cc1	0	46	99*	?	99*	0
COc1ccc(NC(=O)c2ccc(NS(=O)(=O)c3c(C)noc3C)cc2)cc1OC	0.9	6	7	-11	22	0.8
O=S(=O)(c1cccc2nsnc12)N1CCc2ccccc21	.	-5	.	-8	.	.
O=C(c1ccco1)N1CCN(C(=O)C2CCCO2)CC1 (configuration not stated)	.	-42	.	-9	.	.
CC(C)NS(=O)(=O)c1ccc(OCC(=O)NCc2ccco2)cc1	.	10	.	.	.	.
CCOC(=O)N1CCN(S(=O)(=O)c2ccc3c(c2)SC(C)C(=O)N3)CC1 (configuration not stated)	.	-28	.	.	.	.
CCn1nnc(-c2ccccc2NC(=O)C(F)(F)F)n1	0.3	48	70*	-21	26	0.7
COC(=O)CN1C(=O)C2(C(C#N)=C(N)Oc3cc(C)oc(=O)c32)c2ccccc21 (configuration not stated)	0.8	2	19	40	22	0.8
CCC(NC(=O)C1CCC1)c1ccc(C)cc1 (configuration not stated)	.	-10	.	-8	.	.
COc1cc(NC(=O)CN2c3ccccc3CC2C)cc(OC)c1OC (configuration not stated)	0.3	9	69*	13	81*	0.2
CCOc1ccccc1N1CCN(C(=O)c2cc(C)oc2C)CC1	0.3	-60	68*	.	27	0.7
SMILES	CYP2C19 activ	E-sel TNF inh	CYP2C19 inh	cytoskel mod	CYP2C9 inh	CYP2C9 act
CN(C)S(=O)(=O)N(CC(=O)Nc1ccccc1C(F)(F)F)c1ccccc1	0.1	-10	88*	-5	33	0.7
CN=c1sc2ccccc2n1CC(O)COc1ccccc1 (configuration not stated)	0	.	96*	-15	71*	0.3
Cc1cccc(OCC(=O)O/N=C(\N)Cc2ccc(Cl)cc2)c1	1	12	1	-12	-7	1.1
CCOC(=O)Cc1c(C)nc2cc(-c3ccc(Cl)cc3)[nH]n2c1=O	1	-6	-3	-4	2	1
CCC(=O)n1nc(-c2ccco2)nc1SCc1ccccc1	0.2	2	78*	-11	64*	0.4
O=C(Nc1ccccc1Cl)c1ccccc1Oc1ccc(C(F)(F)F)cc1[N+](=O)[O-]	0.3	33	73*	6	88*	0.1
Cc1ccc(S(=O)(=O)N(CC(=O)O)Cc2ccccc2F)cc1	1	-37	-2	8	51*	0.5
CCOc1ccc(-n2ccnc2SCC(=O)NCc2ccc3c(c2)OCO3)cc1	0.2	.	81*	19	64*	0.4
C=CCn1c(SCC(=O)Nc2cc(C)c(Cl)cc2OC)nnc1-c1ccco1	0.7	-11	27	-27	21	0.8
COc1ccc(/C=N/N2CCN(C)CC2)cc1OC	0.9	-22	8	13	-11	1.1
O=C(CSc1nnc(Cc2ccccc2)o1)Nc1ccc2c(c1)OCO2	0.4	18	60*	-1	94*	0.1
Cc1cccn2c(=O)c(/C=N/O)c(N3CCCCC3)nc12	1.2	-15	-16	4	-4	1
CCOC(=O)c1c(NC(=O)C2c3ccccc3Oc3ccccc32)sc(C(=O)N(CC)CC)c1C	0.6	-51	39	18	98*	0
Cc1ccc(NC(=S)N2CCOCC2)c(C)c1	0.9	7	8	-10	3	1
O=C(CN1CCCC1)Nc1ccccc1Cl	0.9	23	7	-21	18	0.8
COc1ccc(CCNC(=O)CN2C(=O)C3(OCCCO3)c3ccccc32)cc1OC	0.4	.	59*	.	22	0.8
O=c1c2cnn(-c3ccccc3Cl)c2ncn1Cc1cccnc1	0.5	-11	53*	18	10	0.9
CC(C)(C)c1ccc(S(=O)(=O)N2C=CC(C(F)(F)F)=NCC2)cc1	0.1	9	86*	2	12	0.9
CCOc1ccc(Nc2nc(N3CCCCC3)nc(N3CCCCC3)n2)cc1	1.1	9	-8	.	12	0.9
CCOC(=O)c1[nH]c(C)c(C(=O)OCCOc2cccc(C)c2)c1C	.	-31	.	.	.	.
O=C(Nc1ccncc1)C1c2ccccc2Oc2ccccc21	0	-14	97*	.	98*	0
O=C1CN(C(=O)CSc2nnc3ccccn23)c2ccccc2N1	.	15	.	.	.	.
O=C(Nc1ccc2c(c1)OCO2)C(c1ccccc1)N1CCN(C(=O)c2ccco2)CC1 (configuration not stated)	0.2	-4	76*	.	98*	0
